Hit rate of the full screen: of about 340,000 compounds, about 1,000 (0.29%) were called active. The list is a sample of the results. Entries with a potency or affinity are not part of this list. A number with no mark means an inactive call. Cut-off read from the data, not from the text of the source: inconclusive = inhibition above about 27% without an active follow-up result; inactive = below that.

This is an account of results in PubChem BioAssay AID504329 (Southern Research Specialized Biocontainment Screening …, 2011).

This assay is described as follows: NS1A inhibition, H1N1 influenza, cell based functional assay (AID 504329). The settings on record: percent inhibition, at 12.5 µM, hits give high values.
In the case of `O=C(NCCc1ccc2c(c1)OCCO2)c1ccc([N+](=O)[O-])cc1Cl`, the inhibition is -0.08%.
`O=C(CSc1nnnn1-c1ccc2c(c1)OCO2)NCc1ccccc1`: the inhibition was 0.06%.
For `CCCCOc1c(Br)cc(CNCCCN2CCOCC2)cc1OC`, the inhibition was 1.13%.
To `Cc1ccc(CNc2cc(C(=O)O)ccc2C)s1` belongs 14.2%; to `O=C(NCc1ccccc1F)C1CCCN1S(=O)(=O)c1ccc(F)cc1` (stereo not given), 4.5%; to `O=C(O)c1cccc(NC(=O)c2ccccc2NC(=O)c2ccco2)c1`, -7.51%.
The value for `CN(C)/C=C(\C(=O)c1cccc(Cl)c1)c1nnnn1-c1ccccc1` was -1.13%; that for `N=C(N)c1ccc(N)cc1` was 2.89%.
Regarding `Nc1ccc(C(=O)C(=O)c2ccc(N)cc2)cc1`, the inhibition is 1.62%.
For the compound `CCOC(=O)c1cc(CC)sc1NC(=O)CC1SC(N)=NC1=O` (stereo not given), the inhibition is -8.66%.
Consider `Cc1ccc(S(=O)(=O)Cn2nnnc2C(CC(C)C)N2CCN(C3CCCC3)CC2)cc1` (stereo not given), for which the inhibition was -5.05%.
Turning to `COc1ccc(C(=O)N/N=C(\Cc2ncc[nH]2)c2ccccc2)cc1`, the inhibition was 1.55%.
For `COc1cc(C(=O)N/N=C(\Cc2ncc[nH]2)c2ccccc2)cc(OC)c1OC`, the inhibition was -5.85%.
The value for `CN(CC(=O)Nc1ccccc1Cl)C(=O)COC(=O)c1ccc(-c2ccc(O)cc2)cc1` was -4.29%; that for `CCC(=O)Nc1ccc(C(=O)N/N=C/c2c(C)[nH]c3ccccc23)cc1` was 10.2%.
For `CC(CNC(=O)c1cc(COc2c(F)cccc2F)on1)Oc1cccnc1` (stereo not given), the inhibition is 5.51%.
Take `COc1ccc(/C=C/C(=O)NC(=S)NNC(=O)c2cnccn2)cc1`: the inhibition is 22%.
For the compound `O=C(NNC(=S)NC(=O)c1cccnc1)c1ccc(Cl)cc1`, the inhibition is -8.92%.
To `O=C(/C=C/c1ccccc1)NC(=S)NNC(=O)c1cccnc1` belongs 11.7%; to `O=C(NNC(=S)NC(=O)c1ccc(F)cc1)c1ccncc1`, -6.57%; to `O=C(NNC(=S)NC(=O)c1cccnc1)c1ccc(F)cc1`, 3.02%.
With `O=C(NNC(=O)c1cnccn1)c1ccc(Cl)cc1`, the inhibition is -1.07%.
The value for `CSc1nsc(SCC(=O)N2CCCc3ccccc32)n1` was -4.75%; that for `COc1ccc(NC(C)=O)c2nc(C)c(C)nc12` was 2.97%.
Take `CC1(C)OC(c2ccccc2)=C/C(=C/C=Nc2ccccc2)O1`: the inhibition was -14.7%.
Take `CC1(C)OC(c2ccccc2)=C/C(=C/C=C2C(=O)NC(=O)NC2=O)O1`: the inhibition is 22.3%.
Regarding `CCN(CC)C(=O)Oc1cc(=O)n2c3c(cccc13)CCC2`, the inhibition was 2.43%.
Consider `Cc1cc(C(=O)Nc2ccc3c(c2)OCO3)no1`, for which the inhibition is 6.49%.
For `O=C(COc1ccc(Cl)cc1Br)OCC(=O)c1ccc[nH]1`, the inhibition is -4.26%.
Take `COc1cc(C2SCC(=O)Nc3c2c(=O)[nH]n3C2CCCCCC2)cc(OC)c1OC` (stereo not given): the inhibition was 3.42%.
Take `N#Cc1ccccc1OCC(=O)Nc1ccccc1C(=O)NC1CC1`: the inhibition is -6.65%.
Take `COc1cc([N+](=O)[O-])cc(/C=N/NC(=O)Cn2nccc2C)c1O`: the inhibition is 13.5%.
As to `CCOC(=O)c1c(C)[nH]c(C(=O)N/N=C\c2ccccc2Cl)c1C`, the inhibition is 1.32%.
For `COc1cc([N+](=O)[O-])cc(/C=N/NC(=O)Cn2nc(C)cc2C)c1O`, the inhibition was -28.6%.
As for `O=C(Cn1nc2ccccc2n1)N/N=C/c1cc(Cl)cc([N+](=O)[O-])c1O`, the inhibition is 17.6%.
As for `CCOC(=O)c1c(C)[nH]c(C(=O)N/N=C\c2ccccc2O)c1C`, the inhibition was 0.86%.
As for `Cc1cc(C)n(CC(=O)N/N=C/c2cc(Br)cc([N+](=O)[O-])c2O)n1`, the inhibition is 15.4%.
Regarding `Cc1cc(C)n(CC(=O)N/N=C/c2cccc([N+](=O)[O-])c2)n1`, the inhibition is 4.33%.
The value for `O=C(Cn1nnc(-c2ccccc2)n1)N/N=C/c1cc([N+](=O)[O-])ccc1O` was 0.1%; that for `COc1ccc(NC(=S)N(CCO)Cc2ccccc2)cc1` was 1.27%.
For the compound `CN(C(=O)c1cncc(Br)c1)C1C2CC3CC(C2)CC1C3` (stereo not given), the inhibition was 0.5%.
As for `O=C(COC(=O)C1CCC1)Nc1cc(S(=O)(=O)N2CCCCC2)ccc1Cl`, the inhibition is 3.86%.
Consider `O=C(c1cc(C2CC2)nn1-c1ccccc1)N1CCN(c2ncc(C(F)(F)F)cc2Cl)CC1`, for which the inhibition was -6.87%.
Regarding `CCc1ccccc1NCC(=O)Nc1ccccc1C(=O)OC`, the inhibition was -3.34%.
Take `Cc1c(C)c2ccc(OCC(=O)c3ccccc3)cc2oc1=O`: the inhibition is -16.6%.
For the compound `CC(=O)Nc1ccc(S(=O)(=O)N2CCN(CCc3ccccc3)CC2)cc1`, the inhibition is 0.26%.
As for `Nc1ccccc1N=Cc1c(O)n(CCC2=CCCCC2)c(=O)[nH]c1=O`, the inhibition is -8.66%.
The value for `COC(CNC(=O)C1CCCN(S(=O)(=O)c2c(C)noc2/C=C/c2cccs2)C1)OC` (stereo not given) was 9.65%; that for `O=C(OCc1ccccc1)N1CCC2CC1c1cc(-c3ccccc3)ccc12` (stereo not given) was -8.29%.
For the compound `CCOc1cccc(CN2CCCC(CNC(=O)c3cccc(OC)c3OC)C2)c1` (stereo not given), the inhibition was 0.84%.
The value for `COc1ccc(CCNC(=O)COC(=O)c2cc(S(=O)(=O)N3CCCC3)ccc2O)cc1` was -7.2%; that for `C=CCCN(C(C(=O)OC)C(C)C)S(=O)(=O)c1ccccc1Br` (stereo not given) was -12.7%.
Consider `O=C(N/N=C/c1cc([N+](=O)[O-])ccc1O)Nc1ccccc1`, for which the inhibition is -0.02%.
For `COc1ccc(Br)cc1/C=N/NC(=O)Cn1nnnc1N`, the inhibition was 0.27%.
`Nc1nnnn1CC(=O)N/N=C/c1cc([N+](=O)[O-])ccc1Cl`: the inhibition is -6.51%.
To `Cc1ccc(C)c(NC(=O)CCC(=O)N/N=C/c2cc([N+](=O)[O-])ccc2O)c1` belongs 8.85%; to `CN1CCN(CCC(=O)N/N=C/c2cc([N+](=O)[O-])ccc2OC(F)F)CC1`, -8.9%.
For `Cc1ccc(NC(=O)CCC(=O)N/N=C/c2cc([N+](=O)[O-])ccc2O)cc1`, the inhibition is -7.13%.
To `Cc1ccccc1NC(=O)CCC(=O)N/N=C/c1cc([N+](=O)[O-])ccc1O` belongs 10.1%.
To `O=C(N/N=C/c1cc([N+](=O)[O-])ccc1O)C1CC1` belongs 4.39%.

Usually inhibition stands for the change of the read-out against control, counted positive when it falls.
